Bioassay records from PubChem.
The entries come from a sample that favours hits as a whole.
mHTT-CaM PPI inh – mutant huntingtin-calmodulin interaction inhibitors – biochemical, AlphaScreen, primary screen; AlphaScreen His-mHTT/GST-CaM binding, luminescence; inhibition, % at 15 µM; 190,000 tested, 3.6% active; AID 1671202, 2021
Pf apPOL block – Pf-apPOL inhibitors, biochemical, fluorescence. Recombinant Pf-apPOL, molecular beacon fluorescence, 1.5 h. inhibition, % at 10 µM. 210,000 tested, 0.25% active
Of the large screens only hits and unclear results are named; the others gave an inactive call; ! = not active in a repeat. Rule as the data show it: active = inhibition above about 50%; inactive = the rest.

O=C(NC1CCCCC1)N1CCCC1c1cccc(F)c1 (centres undefined)	none
NS(=O)(=O)c1ccc(CCNC(=O)Cn2c3c(c4ccccc42)CCC3)cc1	none
O=[N+]([O-])c1ccc(N2CCCCCC2)nc1	Pf apPOL block 98.6
COc1cccc2c1OC(C)(C)N1N=C(c3ccco3)CC21 (centres undefined)	mHTT-CaM PPI inh 55.0
COc1ccc(NC(=O)c2n[nH]c(=O)c3ccccc23)cc1OC	none
O=C(Nc1c2c(nn1-c1ccc(F)cc1)CSC2)c1cccs1	mHTT-CaM PPI inh 51
CCN(CC)C(=O)c1cc2c(s1)CCC(C(=O)N1CCN(C3CCCC3)CC1)C2 (centres undefined)	none
Cc1ccccc1N1CCN(C(C)C(=O)NCc2cccnc2)CC1 (centres undefined)	none
COc1ccc(C(=O)N2CC(=O)Nc3ccc(C)cc3C2c2ccc(F)cc2)cc1OC (centres undefined)	none
Cc1cccc(CNC(=O)c2ccc3c(c2)n(C)c(=O)c2ccnn23)c1	mHTT-CaM PPI inh 58
N#CC1=C(N)Oc2n[nH]c(-c3ccccn3)c2C1c1cccc(F)c1 (centres undefined)	none
COc1ccccc1CNC(=O)CCS(=O)(=O)Cc1ccccc1C	none
CN(C)c1ccc(C(CNC(=O)c2ccccc2[N+](=O)[O-])N2CCc3ccccc3C2)cc1 (centres undefined)	mHTT-CaM PPI inh 66
CC(CC(=O)Nc1nc2c(s1)CCCC2)c1ccccc1 (centres undefined)	none
Clc1ccc(CN2CCc3nc(N4CCN(c5ccccc5)CC4)ncc3C2)cc1	none
CCC1CN(C(=O)Nc2cccc(C)c2)c2ccccc2O1 (centres undefined)	none
CCOC(=O)CCc1c(CC(=O)OCC)c[nH]c1C=NO	Pf apPOL block 99 (no result: mHTT-CaM PPI inh)
COc1ccc(Br)cc1CNC(=O)CN1N=C(c2ccc(Cl)cc2)CCC1=O	mHTT-CaM PPI inh 52
CC(C)C[C@@H](COCc1cccc(Cl)c1)N1CCN(C(=O)c2cccc(C(F)(F)F)c2)CCC1=O	mHTT-CaM PPI inh 87.2!
COCCn1c(-c2nc(C(=O)N3CCN(S(C)(=O)=O)CC3)cs2)cc2ccccc21	none
CCCC(=O)NC(c1ccc(C)cc1)c1cc(Cl)c2cccnc2c1O (centres undefined)	none
O=C1C(N2CCOCC2)=CC(=NS(=O)(=O)c2ccccc2)c2ccccc21	mHTT-CaM PPI inh 72.0
O=C(/C=C/c1cccc([N+](=O)[O-])c1)Nc1ccccn1	none
C=CCc1c(C)nc2nc(SCC3=CC(=O)N4C=CC=CC4N3)nn2c1C (centres undefined)	none
CC(=O)Nc1cccc(N2CC(C(=O)Nc3ccc(F)c(F)c3)CC2=O)c1 (centres undefined)	none
O=C(Cn1nc(N2CCSCC2)c2ccccc2c1=O)Nc1ccc(Cl)cc1	none
COc1ccccc1/C=C1\SC(=O)N(CN2CCCC2)C1=O	mHTT-CaM PPI inh 70
O=[N+]([O-])c1ccc(N2CCOCC2)nc1	none
COc1cc(-c2nc3ccccn3c2N=Cc2ccc(F)cc2)ccc1O	mHTT-CaM PPI inh 79
O=C(Nc1cccc(F)c1)N1CCc2nc(-c3ccc(F)cc3)ncc2C1	none
CC1(C)Cc2ccccc2C(CC2=NC(C)(C)Cc3ccccc32)=N1	none
O=C(CNc1ccccc1-c1nc2ccccc2[nH]c1=O)NC1CCCCC1	none
Nc1nncn1C(=O)COc1ccc(Cl)cc1Br	none
CCC(C)NC(=O)c1sc2ncn(CC(=O)Nc3cccc(C(F)(F)F)c3)c(=O)c2c1C (centres undefined)	mHTT-CaM PPI inh 99.0
Cc1cc(C)c(NC(=O)Cn2cnc(C)c(C)c2=O)c(C)c1	none
O=C1NC2(CCN(Cc3ccc(F)cc3)CC2)N=C1c1ccccc1	none
O=C1/C(=C/C2CCCO2)CC/C1=C\C1CCCO1 (centres undefined)	mHTT-CaM PPI inh 68 (no result: Pf apPOL block)
COc1ccccc1-n1c(SCC(=O)N2CCCCC2)nc(O)cc1=O	none
CN(C)CCNC(=O)CN1C(=O)/C(=C/c2ccc(Cl)cc2)Sc2ccccc21	none
COc1ccc(-c2cccc([C@H]3[C@@H]4C=CCC[C@@]4(C)C(=O)N3Cc3ccccc3)c2)cc1	mHTT-CaM PPI inh 70
CCN(CC)C(=O)CC(c1ccc(OC)cc1)c1c(OC)cc(OC)c2ccc(=O)oc12 (centres undefined)	none
COc1ccc(CNc2ccc(F)c(Cl)c2)cc1	none
O=C(c1ccc(F)cc1)N1CCCC(c2ccnc(-c3ccccc3)n2)C1 (centres undefined)	none
O[C@H]1C[C@H](c2ccc(Cl)cc2)N(Cc2cccs2)C[C@@H]1n1cc(-c2ccc(F)cc2)nn1	mHTT-CaM PPI inh 100
Cc1ccc(S(=O)(=O)NCCC2CCN(C(=O)c3ccccc3)CC2)c(C)c1	mHTT-CaM PPI inh 53
Cc1ccnc(Nc2nc(-c3ccccc3)cs2)c1	none
CCOc1ccccc1NC(=O)c1c(NCc2cc(OC)ccc2OC)sc2c1CCC2	none
Cc1ccc2c(c1)C(=O)NC1(CCN(C(=O)c3ccc(Cl)cc3)CC1)N2C	none
CCC1=NN(C(=O)c2cccc([N+](=O)[O-])c2)C(O)(c2ccc(Cl)cc2)C1 (centres undefined)	mHTT-CaM PPI inh 77
O=S(=O)(c1cccn2cnnc12)N(Cc1ccccc1F)c1ccc(F)c(F)c1	mHTT-CaM PPI inh 61
